Screening results as filed in PubChem BioAssay.
Pf growth 48h – P. falciparum growth inhibition at 48 hours (one generation). P. falciparum luciferase growth in erythrocytes, 48 h. Potency, µM (series often up to 28.7 µM), without a hit: at the top dose activity change, negative = inhibition, most hits filed as inhibitors. actives 5.9% (n = 310,000); note: potency is the fitted concentration of half-maximal effect
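Luminescence readout; reporter = integrated firefly luciferase in P. falciparum. RBC culture at 2% hematocrit, 0.1% parasitemia final, 37 C/5% CO2; decreased signal taken as growth inhibition.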
Marburg entry inh – Marburg virus entry inhibition; Marburg virus pseudotyped entry inhibition, cell reporter; Potency, µM (doses to about 37.8 µM), for the others: at the top dose activity change, negative = inhibition, hits mostly inhibitors; actives 1.8% (n = 300,000); calls by dose curve; tested in HEK293 cells; note: potency is the fitted concentration of half-maximal effect
HCV inh – blocks hepatitis C virus | Huh7.5.1 HCVcc-Cre infection, luciferase reporter, 44 h | Potency, µM (highest dose often 41.8 µM), for the others: at the highest dose activity change, negative = inhibition, hits mostly inhibitors | actives 3.4% (n = 340,000) | AID 651820; note: potency is the fitted concentration of half-maximal effect
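Seed cells (1,000/well) for 4 h; treat with compound and infect with HCVcc-Cre, moi about 0.5. Incubate 44 h, then detect luciferase activity.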
HCMV inh – blocks human cytomegalovirus replication; actives 4.5% (n = 410,000); HFF cells, HCMV-luciferase reporter, 72 h; stronger effect = lower value; AID 1259415; activity change, negative = inhibition, % at 57.5 µM; in the data active = activity change below about -60%; inconclusive = no clear call, values can overlap the other calls; inactive = above about -39%
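Two-dose cell screen: HFF monolayers treated with compounds and infected with luciferase-expressing HCMV at 1 PFU/cell, 72 h at 37C, then lysed for luciferase measurement.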
LASV entry inh – Lassa virus entry inhibition; Potency, µM (doses to about 37.9 µM), for inactives: at the top dose activity change, negative = inhibition, most hits filed as inhibitors; actives 1.2% (n = 300,000); Lassa virus pseudotype entry inhibition, cell reporter; calls by dose curve; tested in HEK293 cells; note: potency is the fitted concentration of half-maximal effect; nearly all actives have a fitted effect of over 50% in size
Pf growth 96h – inhibits malaria parasite growth, 96 h; P. falciparum luciferase reporter growth, 96 h; Potency, µM (series often up to 28.7 µM), for inactives: at the top dose activity change, negative = inhibition, hits mostly inhibitors; actives 6.9% (n = 320,000); AID 504834; note: potency is the fitted concentration of half-maximal effect
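P. falciparum expressing integrated firefly luciferase grown in erythrocytes (2% hematocrit, 0.05% parasitemia final) with compounds for 96 hours at 37 C, 5% CO2. Growth inhibition read as loss of luminescence after adding luciferase detection reagent.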
Numbers without * were called inactive; [ ] = dose if it differs, or a comment. Compounds with a hit are over-represented: about 14% of the library has one in this group of screens. Unless noted, calls come from the whole dose curve; as a rule, active = well fitted inhibition curve with a large enough effect; inconclusive = small, poorly fitted or top-dose-only effect, or another doubt; inactive = no such curve, though single readings can be large or run the other way. % is set by controls: 0 for no effect and ±100 for the full control effect.

`Cc1ccc(-n2ncc3c2CC(C)(C)CC3NC(=O)CCc2ccc(=O)[nH]n2)cc1` (stereo not drawn) gave Pf growth 48h 5%, Marburg entry inh -26%[46.1 µM], HCV inh 8%, HCMV inh 23, LASV entry inh 8%[46.1 µM] and Pf growth 96h 13µM*.
CCOc1ccc2c(c1)-c1c(ssc1=S)C(C)(C)N2C(=O)c1ccco1 was read as Pf growth 48h 2.3µM*, Marburg entry inh 5.2µM*, HCV inh 10µM*, HCMV inh -5, LASV entry inh inconclusive and Pf growth 96h 1.3µM*.
Screening CCOC(=O)CC(=O)CSc1nc2ccsc2c(=O)n1Cc1ccccc1 returned HCMV inh -20 and LASV entry inh -1%[46.1 µM].
Screening COc1cccc(NC(=O)C2(C)CCN2C(C)C)c1OC (stereo not drawn) returned HCMV inh -6.
`O=C(N/N=C/C=C\c1ccccc1[N+](=O)[O-])c1ccco1` gave Pf growth 48h inconclusive, HCV inh 4%, HCMV inh -4 and Pf growth 96h inconclusive.
Screening CCN(CC)c1ccc(S(=O)(=O)N2CCOCC2)cc1NC(=O)CSC(=S)N1CCCC1 returned Pf growth 48h inconclusive, Marburg entry inh -31%[46.1 µM], HCV inh inconclusive, HCMV inh 6, LASV entry inh -25%[46.1 µM] and Pf growth 96h 10µM*.
`Nc1c2c(nc3sc4c(c13)CCCC4)-c1ccccc1CC2` gave Pf growth 48h -27%, Marburg entry inh 7.1µM*, HCV inh inconclusive, HCMV inh inconclusive, LASV entry inh 11µM* and Pf growth 96h inactive.
For COc1ccc(CN(Cc2cccn2C)S(=O)(=O)c2ccc(F)cc2)cc1 the results were Pf growth 48h inconclusive, Marburg entry inh inconclusive, HCV inh -15%, HCMV inh 3, LASV entry inh -29%[46.1 µM] and Pf growth 96h inconclusive.
COCCCNc1nccc2[nH]c(-c3cccc(C)c3)nc12 was read as HCMV inh 26.
For CC1N(C)c2cc(NC(=O)c3cccs3)c(P(=O)(Nc3ccc([N+](=O)[O-])cc3)N3CCOCC3)cc2C1(C)C (stereo not drawn) the results were Pf growth 48h 13µM*, Marburg entry inh inconclusive, HCV inh inconclusive, HCMV inh inconclusive, LASV entry inh inconclusive and Pf growth 96h inconclusive.
For COc1ccc(CN([C@H](CO)CC(C)C)S(=O)(=O)N(Cc2ccccc2)[C@H](CO)CC(C)C)cc1 the results were HCV inh inconclusive and HCMV inh -89*.
Screening COc1ccc(-c2nc3cc(F)ccc3nc2C(=O)Nc2c(C)cccc2C)cc1 returned HCMV inh 16.
`O=C1CC(c2ccsc2)Sc2ccccc2N1` (stereo not drawn) gave Pf growth 48h 0%, Marburg entry inh inconclusive, HCV inh 8%, HCMV inh 36, LASV entry inh -21% and Pf growth 96h 37%.
Screening CCN(C)C1CN(Cc2cn(Cc3ccc(Cl)cc3)nn2)S(=O)(=O)C1 (stereo not drawn) returned HCMV inh 5.
COc1ccc(S(=O)(=O)N2CCc3ccccc32)cc1C(=O)NCc1ccco1 was read as Pf growth 48h 13µM*, Marburg entry inh -28%, HCV inh -18%, HCMV inh -38, LASV entry inh inconclusive and Pf growth 96h inconclusive.
Screening Cc1nc2ccc(S(=O)(=O)CCC(=O)NCc3ccc(Cl)cc3)cc2s1 returned HCMV inh -7.
`COCCCNc1oc(COc2ccc(Cl)cc2Cl)nc1C#N` gave Marburg entry inh -10%, HCV inh -9%, HCMV inh -17, LASV entry inh -1% and Pf growth 96h 13µM*.
Screening Cc1ccc(NC(=S)NC(NC(=O)c2ccccc2C)C(Cl)(Cl)Cl)c(C)c1 (stereo not drawn) returned Pf growth 48h inconclusive, Marburg entry inh 23µM*, HCV inh inconclusive, HCMV inh -26, LASV entry inh inconclusive and Pf growth 96h 64%.
